Assay results taken from PubChem BioAssay (NCATS).
Records with an inconclusive call do not appear. Activity calls are given as the source filed them. Unless noted, calls follow the shape of the dose curve; as a rule, active = well fitted curve in the direction sought with a large enough effect; inconclusive = small, poorly fitted or top-dose-only effect, or another doubt; inactive = no such curve, though single readings can be large; an effect the other way counts as inactive or inconclusive.

What was measured:
[1] = molecular target: Glucocorticoid receptor (Homo sapiens) (UniProt P04150); test: GR-GFP Redistribution (AID 450;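 active = compounds whose dose series gives a full or clear partial fitted curve of increased nuclear translocation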; also: potency is read from the fitted curve at half-maximal effect); details: U2OS GR-GFP nuclear translocation, laser cytometry, 2 h
[2] = molecular target: Glucocorticoid receptor (Homo sapiens) (UniProt P04150); test: GR-EFC Redistribution (AID 451; calls by dose curve; also: potency is read from the fitted curve at half-maximal effect); details: CHO-K1 GR-EFC translocation, beta-gal luminescence, 2 h
Outline: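 CHO-K1 cells expressing nuclear EA and GR-ED fragments of b-gal; compounds titrated up to 46 uM final, 2 h at 37 C. GR nuclear translocation read as complemented b-gal luminescence after 1 h RT detection.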

[3] = molecular target: Mitogen-activated protein kinase 10 (Mus musculus) (UniProt Q61831); test: JNK3 AlphaScreen Assay (AID 530; active = well fitted curve in either direction with a large enough effect, not every such curve was filed as active;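 also: kinase came from lysate of stimulated human HepG2 cells; signal reports phosphorylation of biotinylated GST-cJun 1-79 at Ser73 with 10 µM ATP; series mostly up to about 57 µM; % is scaled to controls: 0 for no effect and ±100 for the full control effect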)
Outline: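 Pre-activated (IL-1β/TNFα) JNK3 in HepG2 lysates phosphorylates biotin-GST-cJun(1-79), 10 uM ATP; anti-phospho-cJun(Ser73) AlphaScreen read at room temperature, pH 7.6 Tris buffer. Compounds pre-incubated 15 min as titrations.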

[4] = molecular target: Ubiquitin carboxyl-terminal hydrolase 1 (Homo sapiens) (UniProt O94782); test: Inhibitors of USP1/UAF1: Pilot qHTS (AID 504865);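 also: rhodamine fluorescence freed from ubiquitin-rhodamine substrate followed over time; top concentration of the series differs between compounds; % is scaled to controls: 0 for no effect and ±100 for the full control effect; nearly all actives have a fitted effect of over 35% in size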
Outline: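 USP1/UAF1 complex (1nM) preincubated with compound 15 min at room temperature, then Ub-Rho substrate (150nM final) added. Fluorescence read kinetically at 480/540 nm, 6 reads every 60 seconds. Buffer: 50mM HEPES pH 7.8, 0.5mM EDTA, 0.1 mg/ml BSA, 1mM TCEP, 0.01% Tween-20.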

[5] = molecular target: DNA dC->dU-editing enzyme APOBEC-3G (Homo sapiens) (UniProt Q9HC16); test: qHTS for inhibitors of Vif-A3G interactions: Validation (AID 588379); also: 0% is about no effect
Outline: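 HeLa cells stably expressing Vif and A3G-eYFP, 700 cells/well, incubated overnight at 37 deg C, then exposed to compound overnight at 37 deg C. Inhibition of Vif-mediated degradation read as increased yellow fluorescence (Ex 488/Em 500-530) by laser-scanning cytometry.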

[6] = test system: Zika virus NS2B-NS3 protease; test: Primary screen GU AMC qHTS for Zika virus inhibitors (AID 1347154);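 also: 0% = no-inhibitor control and -100% = no-enzyme control; nearly all actives have a fitted effect of over 70% in size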
Outline: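 Unlinked Zika NS2B hydrophilic domain–NS3 protease complex at 25 nM in 10 mM Tris-HCl pH 8.0, 0.01% Tween 20, with an AMC peptide substrate. Fluorescence change (340/450 nm) over 15 min at room temperature, normalized to controls, fitted to 4-parameter Hill.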

[7] = Primary qHTS for small molecule stabilizers of the endoplasmic reticulum resident proteome: Secreted ER Calcium Modulated Protein (SERCaMP) assay (AID 1508630); also: % is scaled to controls: 0 for no effect and ±100 for the full control effect
Outline: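 GLuc-SERCaMP-expressing SH-SY5Y cells, pretreated 16 h with compound, are challenged with thapsigargin to empty ER calcium stores; after 4 h, coelenterazine is added directly to the medium and luminescence is imaged.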

[8] = molecular target: Cytochrome P450 1A2 (Homo sapiens) (UniProt P05177); test: p450-cyp1a2 (AID 410; calls by dose curve; also: potency is read from the fitted curve at half-maximal effect;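 as to activity change, negative = inhibition: -100% = full effect of reference inhibitor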)
Outline: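 Luminescent readout of luciferin formed from Luciferin-ME by human CYP1A2; data normalized against complete inhibition by 57 uM furafylline. Enzyme 20nM, substrate 100uM at Km, 100mM KPO4 buffer, 60 min reaction at room temperature.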

[9] = molecular target: Cytochrome P450 3A4 (Homo sapiens) (UniProt P08684); test: qHTS Assay for Inhibitors and Substrates of Cytochrome P450 3A4 (AID 884); also: potency is read from the fitted curve at half-maximal effect; nearly all actives have a fitted effect of over 50% in size
Outline: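 20 nM human CYP3A4 with 25 uM Luciferin-PPXE (at KM) in 200 mM KPO4, preincubated 10 min with compound; NADPH regeneration started a 60 min RT reaction. Luciferin detected by luminescence, normalized to 57 uM ketoconazole as full inhibition.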

[10] = molecular target: Cytochrome P450 3A4 (Homo sapiens) (UniProt P08684); test: qHTS Assay for Activators of Cytochrome P450 3A4 (AID 885); also: nearly all actives have a fitted effect of over 65% in size
Outline: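 Human CYP3A4 (20 nM) with Luciferin-PPXE at 25 uM (its KM) in 200 mM KPO4; 10 min compound preincubation, then NADPH regeneration and 60 min reaction at RT. Luciferin read by luminescence; normalized to 57 uM ketoconazole full inhibition.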

[11] = molecular target: 3',5'-cyclic-AMP phosphodiesterase 4B (Homo sapiens) (UniProt Q07343); test: qHTS Assay for Inhibitors of PDE-IV (AID 607; active = well fitted activation curve with a large enough effect in the main read-out, with a control signal flat, not every such curve was filed as active; also: potency is read from the fitted curve at half-maximal effect)
Outline: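 HEK293 ACTOne cells with CNG channel (1000/well), endogenous PDE4; membrane potential dye, compounds up to 22.9 uM final. Fluorescence Ex 535/Em 590; RO 20-1724 (100 uM final) as reference.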

[12] = molecular target: Guanine nucleotide-binding protein G(i) subunit alpha-1 (Homo sapiens) (UniProt P63096); test: qHTS Assay for Inhibitors of RGS12 GoLoco Motif Activity (Green Fluorophore) (AID 879);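 also: 0% = labeled peptide with Gαi1 and full inhibition = labeled peptide alone without protein; negative values mean loss of peptide binding seen as reduced polarization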
Outline: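 Fluorescence polarization assay: 50 nM Gαi1 with 10 nM FITC-labeled RGS12 GoLoco peptide in 10 mM Tris pH 7.5, 150 mM NaCl, 0.1 mM GDP, 0.05% NP40, 10 min at room temperature with compound.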

[13] = molecular target: Muscarinic acetylcholine receptor M1 (Rattus norvegicus) (UniProt P08482); test: qHTS Assay for Antagonists of Acetylcholine Muscarinic M1 Receptor: Kinetic Measurement of Intracellular Calcium Response (AID 943);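 also: Fluo-4 calcium signal as peak divided by basal fluorescence over 4 min; series mostly up to about 35 µM; nearly all actives have a fitted effect of over 75% in size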
Outline: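 Rat M1-CHO cells, 2000/well, overnight → Fluo-4 no-wash dye with probenecid, 1 h 37C → compound 10 min, room temp → basal read 6 s → carbachol EC80 (100 nM) → 4 min kinetic read; peak/basal.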

[14] = molecular target: Muscarinic acetylcholine receptor M1 (Rattus norvegicus) (UniProt P08482); test: qHTS Assay for Antagonists of Acetylcholine Muscarinic M1 Receptor: Measurement of IP-One Response (AID 944); also: nearly all actives have a fitted effect of over 75% in size
Outline: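 M1-CHO (rat), 2000 cells/well, overnight recovery; cpd 10 min; carbachol EC80 (200 nM), 30 min, HEPES buffer + 50 mM LiCl pH 7.4; IP-One HTRF, Ex 337, Em 620/665 nm.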

[15] = molecular target: Pyruvate kinase PKM (Homo sapiens) (UniProt P14618); test: qHTS Assay for Inhibitors of Human Muscle Pyruvate Kinase (AID 958); details: purified human PKM enzyme activity
Outline: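 PKM2, human, >95% pure, 0.1 nM; PEP 0.5 mM (Km), ADP 0.1 mM; 50 mM imidazole pH 7.2, 50 mM KCl, 0.01% Tween 20, 0.05% BSA; 1 h RT; luciferase luminescence readout.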

[16] = molecular target: Pyruvate kinase (Leishmania mexicana) (UniProt Q27686); test: qHTS Validation Assay for Activators of Leishmania Mexicana Pyruvate Kinase (AID 959)
Outline: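 qHTS eight-point titrations against 0.2 nM LmPYK (E451W) in imidazole buffer pH 7.2 with 0.5 mM PEP, 0.1 mM ADP; 1 h, room temperature. Readout: PKLight luminescence, normalized to neutral DMSO wells.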

[17] = molecular target: Alpha-galactosidase A (Homo sapiens) (UniProt P06280); test: Counterscreen for Glucocerebrosidase Inhibitors: qHTS Assay for Human alpha-Galactosidase at pH 4.5 (AID 992); also: 0% is about no effect
Outline: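 Human enzyme (2 nM) with 80 uM 4-methylumbelliferyl alpha-D-galactopyranoside in 50 mM citric acid, 0.005% Tween-20, pH 4.5, 20 min at room temperature. Compounds 0.7 nM–77 uM; fluorescence Ex 365/Em 440 after pH 10 stop; AC50 from Hill fits.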

[18] = molecular target: alpha-glucosidase (Oryza sativa, rice) (UniProt Q653V4); test: Counterscreen for Glucocerebrosidase Inhibitors: qHTS Assay for Rice alpha-Glucosidase at pH 5.0 (AID 997);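 also: 0% = full activity with enzyme and -100% = basal without enzyme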
Outline: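 Rice alpha-glucosidase (4 nM final) with 400 uM 4-methylumbelliferyl-alpha-D-glucopyranoside in citrate buffer pH 5.0, 20 min at room temperature, stopped at pH 10; fluorescence 365/440 nm, compounds 0.7 nM–77 uM, AC50 from Hill fits.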

[19] = molecular target: Cytochrome P450 2D6 (Homo sapiens) (UniProt P10635); test: qHTS Assay for Inhibitors and Substrates of Cytochrome P450 2D6 (AID 891); also: potency is read from the fitted curve at half-maximal effect; nearly all actives have a fitted effect of over 60% in size
Outline: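 Human CYP2D6 (5 nM) with 30 uM Luciferin-ME EGE (at Km) in 100 mM KPO4, compound preincubated 10 min, then NADPH regeneration system for 60 min at room temperature. Luciferin read by luminescence; normalized to 1.43 uM quinidine.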

[20] = molecular target: Cytochrome P450 2C19 (Homo sapiens) (UniProt P33261); test: qHTS Assay for Inhibitors and Substrates of Cytochrome P450 2C19 (AID 899); also: potency is read from the fitted curve at half-maximal effect; nearly all actives have a fitted effect of over 60% in size
Outline: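 Luminescent read-out of luciferin formed from Luciferin-H EGE (10uM, equal to KM). Enzyme 5nM in 50mM KPO4; compound added, 10 min at 37C, then NADPH regenerating system for 60 min at 37C. Full inhibition defined by 57uM ketoconazole.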

Cytochrome P450 3A4 (Homo sapiens), sequence (P08684 whole entry, looked up): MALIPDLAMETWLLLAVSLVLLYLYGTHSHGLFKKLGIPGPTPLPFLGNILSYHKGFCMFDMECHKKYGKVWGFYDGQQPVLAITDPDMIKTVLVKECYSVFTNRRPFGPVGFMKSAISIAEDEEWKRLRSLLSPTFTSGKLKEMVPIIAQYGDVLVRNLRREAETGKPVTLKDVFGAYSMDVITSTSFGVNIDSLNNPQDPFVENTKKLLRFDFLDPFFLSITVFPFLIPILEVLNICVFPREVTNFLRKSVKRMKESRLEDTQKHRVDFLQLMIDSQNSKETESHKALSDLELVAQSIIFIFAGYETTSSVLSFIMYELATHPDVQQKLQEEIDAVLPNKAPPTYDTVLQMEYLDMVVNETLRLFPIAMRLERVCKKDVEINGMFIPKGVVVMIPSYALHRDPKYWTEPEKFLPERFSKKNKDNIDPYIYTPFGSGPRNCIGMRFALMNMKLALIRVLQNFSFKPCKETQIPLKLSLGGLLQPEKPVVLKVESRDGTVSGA
Cytochrome P450 1A2 (Homo sapiens), sequence (P05177 whole entry, looked up): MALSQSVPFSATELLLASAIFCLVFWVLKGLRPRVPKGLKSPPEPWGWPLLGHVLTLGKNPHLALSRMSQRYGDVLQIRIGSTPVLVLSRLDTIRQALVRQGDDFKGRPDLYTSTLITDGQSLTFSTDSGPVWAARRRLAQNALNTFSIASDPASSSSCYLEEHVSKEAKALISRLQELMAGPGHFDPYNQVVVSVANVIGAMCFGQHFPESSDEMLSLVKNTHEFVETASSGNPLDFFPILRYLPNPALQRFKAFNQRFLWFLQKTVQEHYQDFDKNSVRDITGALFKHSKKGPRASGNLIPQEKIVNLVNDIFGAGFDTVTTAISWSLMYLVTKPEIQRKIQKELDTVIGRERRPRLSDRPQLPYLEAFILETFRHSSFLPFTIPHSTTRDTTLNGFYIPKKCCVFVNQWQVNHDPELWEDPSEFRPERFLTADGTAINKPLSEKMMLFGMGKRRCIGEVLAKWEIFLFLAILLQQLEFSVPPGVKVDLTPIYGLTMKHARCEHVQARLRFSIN
DNA dC->dU-editing enzyme APOBEC-3G (Homo sapiens), sequence (Q9HC16 whole entry, looked up): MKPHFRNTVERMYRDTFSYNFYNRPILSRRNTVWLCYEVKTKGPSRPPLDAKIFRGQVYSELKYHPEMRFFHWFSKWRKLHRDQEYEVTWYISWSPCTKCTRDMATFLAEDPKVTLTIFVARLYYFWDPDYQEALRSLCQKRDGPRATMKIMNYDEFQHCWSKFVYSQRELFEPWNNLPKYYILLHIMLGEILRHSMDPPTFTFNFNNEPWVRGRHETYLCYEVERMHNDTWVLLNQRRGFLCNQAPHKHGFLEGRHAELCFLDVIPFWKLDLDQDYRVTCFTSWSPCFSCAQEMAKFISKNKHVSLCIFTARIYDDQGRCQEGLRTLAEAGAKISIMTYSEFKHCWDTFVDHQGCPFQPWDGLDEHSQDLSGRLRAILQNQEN
Ubiquitin carboxyl-terminal hydrolase 1 (Homo sapiens), sequence (O94782 whole entry, looked up): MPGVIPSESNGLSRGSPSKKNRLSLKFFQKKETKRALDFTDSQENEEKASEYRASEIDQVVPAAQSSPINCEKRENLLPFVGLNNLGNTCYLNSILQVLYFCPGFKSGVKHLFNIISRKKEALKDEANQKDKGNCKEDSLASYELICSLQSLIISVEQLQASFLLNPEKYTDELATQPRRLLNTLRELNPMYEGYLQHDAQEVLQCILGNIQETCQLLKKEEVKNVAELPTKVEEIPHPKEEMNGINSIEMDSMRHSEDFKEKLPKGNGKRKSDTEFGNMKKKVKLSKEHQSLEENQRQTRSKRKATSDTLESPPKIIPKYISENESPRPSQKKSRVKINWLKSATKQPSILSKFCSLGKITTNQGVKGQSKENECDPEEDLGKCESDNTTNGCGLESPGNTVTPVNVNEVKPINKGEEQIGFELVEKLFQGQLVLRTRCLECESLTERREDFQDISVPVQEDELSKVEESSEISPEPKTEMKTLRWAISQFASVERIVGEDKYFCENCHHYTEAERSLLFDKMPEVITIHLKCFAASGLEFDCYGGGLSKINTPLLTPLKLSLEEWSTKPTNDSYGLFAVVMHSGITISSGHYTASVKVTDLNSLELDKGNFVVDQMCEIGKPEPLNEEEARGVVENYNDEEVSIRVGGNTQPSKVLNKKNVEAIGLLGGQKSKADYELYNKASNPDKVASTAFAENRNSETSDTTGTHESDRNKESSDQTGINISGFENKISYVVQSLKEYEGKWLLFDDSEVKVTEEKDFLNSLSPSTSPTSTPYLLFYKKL
3',5'-cyclic-AMP phosphodiesterase 4B (Homo sapiens), sequence (Q07343 whole entry, looked up): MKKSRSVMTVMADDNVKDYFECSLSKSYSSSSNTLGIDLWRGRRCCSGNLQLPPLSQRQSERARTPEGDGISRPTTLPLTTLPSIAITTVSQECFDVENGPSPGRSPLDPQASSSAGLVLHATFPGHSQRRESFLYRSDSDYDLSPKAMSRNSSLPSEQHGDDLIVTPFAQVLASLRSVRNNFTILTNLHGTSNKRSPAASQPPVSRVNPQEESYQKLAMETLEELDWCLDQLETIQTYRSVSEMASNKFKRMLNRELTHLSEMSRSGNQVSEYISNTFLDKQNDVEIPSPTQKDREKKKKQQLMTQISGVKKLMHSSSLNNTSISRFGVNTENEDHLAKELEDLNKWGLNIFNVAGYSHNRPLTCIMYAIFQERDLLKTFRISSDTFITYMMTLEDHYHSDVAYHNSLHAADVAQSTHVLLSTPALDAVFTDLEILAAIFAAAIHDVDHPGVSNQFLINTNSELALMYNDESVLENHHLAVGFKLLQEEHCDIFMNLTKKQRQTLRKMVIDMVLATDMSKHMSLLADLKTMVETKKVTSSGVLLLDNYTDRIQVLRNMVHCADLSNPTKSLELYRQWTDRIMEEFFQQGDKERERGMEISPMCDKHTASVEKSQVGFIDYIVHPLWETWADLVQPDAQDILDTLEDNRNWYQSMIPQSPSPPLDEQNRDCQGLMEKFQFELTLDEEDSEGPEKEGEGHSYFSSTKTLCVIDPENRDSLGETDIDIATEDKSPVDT
Glucocorticoid receptor (Homo sapiens), sequence (P04150 whole entry, looked up, the tested form may be a part): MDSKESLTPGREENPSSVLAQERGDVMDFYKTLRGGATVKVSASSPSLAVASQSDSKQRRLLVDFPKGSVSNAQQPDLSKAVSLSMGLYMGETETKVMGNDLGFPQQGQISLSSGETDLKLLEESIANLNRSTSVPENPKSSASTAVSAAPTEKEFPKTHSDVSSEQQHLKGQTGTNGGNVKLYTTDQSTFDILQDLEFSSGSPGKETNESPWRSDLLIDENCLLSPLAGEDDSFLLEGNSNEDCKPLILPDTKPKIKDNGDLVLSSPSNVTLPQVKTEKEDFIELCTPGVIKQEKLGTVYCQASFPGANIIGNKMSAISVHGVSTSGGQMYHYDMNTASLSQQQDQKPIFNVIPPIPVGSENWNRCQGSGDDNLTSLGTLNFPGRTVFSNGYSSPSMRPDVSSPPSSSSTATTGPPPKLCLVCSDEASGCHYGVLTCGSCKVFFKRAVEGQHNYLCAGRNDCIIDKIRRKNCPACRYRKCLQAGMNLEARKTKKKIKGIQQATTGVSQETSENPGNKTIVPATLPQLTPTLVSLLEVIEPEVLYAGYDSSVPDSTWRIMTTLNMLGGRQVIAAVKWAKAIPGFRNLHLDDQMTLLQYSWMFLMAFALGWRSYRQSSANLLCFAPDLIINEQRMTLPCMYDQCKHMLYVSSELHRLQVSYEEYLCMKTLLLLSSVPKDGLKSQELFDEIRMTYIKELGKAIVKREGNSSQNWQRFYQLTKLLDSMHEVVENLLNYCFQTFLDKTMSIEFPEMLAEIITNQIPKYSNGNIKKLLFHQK
Muscarinic acetylcholine receptor M1 (Rattus norvegicus), sequence (P08482 whole entry, looked up): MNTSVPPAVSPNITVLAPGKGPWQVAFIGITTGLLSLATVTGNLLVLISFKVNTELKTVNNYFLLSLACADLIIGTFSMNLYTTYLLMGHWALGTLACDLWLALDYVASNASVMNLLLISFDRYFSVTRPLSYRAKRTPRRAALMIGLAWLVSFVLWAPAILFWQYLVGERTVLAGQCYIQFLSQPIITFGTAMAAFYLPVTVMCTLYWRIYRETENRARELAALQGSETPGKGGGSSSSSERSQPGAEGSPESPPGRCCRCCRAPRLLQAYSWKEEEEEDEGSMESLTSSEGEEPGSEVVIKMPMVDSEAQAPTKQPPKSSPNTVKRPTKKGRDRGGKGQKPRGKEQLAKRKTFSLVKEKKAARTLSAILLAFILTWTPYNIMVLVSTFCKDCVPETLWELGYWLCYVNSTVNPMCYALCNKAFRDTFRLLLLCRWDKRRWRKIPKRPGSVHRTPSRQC
Pyruvate kinase (Leishmania mexicana), sequence (Q27686 2-499 E452W): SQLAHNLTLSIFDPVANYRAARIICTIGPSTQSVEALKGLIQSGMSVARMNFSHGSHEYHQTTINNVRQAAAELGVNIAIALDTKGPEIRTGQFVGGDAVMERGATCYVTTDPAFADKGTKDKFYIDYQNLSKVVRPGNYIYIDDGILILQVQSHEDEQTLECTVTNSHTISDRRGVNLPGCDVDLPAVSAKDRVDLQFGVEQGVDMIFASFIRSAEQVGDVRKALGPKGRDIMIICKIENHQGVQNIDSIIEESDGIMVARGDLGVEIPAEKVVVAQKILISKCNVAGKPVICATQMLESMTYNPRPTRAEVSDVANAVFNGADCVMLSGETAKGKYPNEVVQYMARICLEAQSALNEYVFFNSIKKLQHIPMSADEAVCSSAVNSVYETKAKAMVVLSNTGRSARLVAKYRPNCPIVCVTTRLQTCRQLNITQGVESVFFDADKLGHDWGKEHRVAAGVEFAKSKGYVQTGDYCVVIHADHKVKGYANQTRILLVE
Guanine nucleotide-binding protein G(i) subunit alpha-1 (Homo sapiens), sequence (P63096 whole entry, looked up): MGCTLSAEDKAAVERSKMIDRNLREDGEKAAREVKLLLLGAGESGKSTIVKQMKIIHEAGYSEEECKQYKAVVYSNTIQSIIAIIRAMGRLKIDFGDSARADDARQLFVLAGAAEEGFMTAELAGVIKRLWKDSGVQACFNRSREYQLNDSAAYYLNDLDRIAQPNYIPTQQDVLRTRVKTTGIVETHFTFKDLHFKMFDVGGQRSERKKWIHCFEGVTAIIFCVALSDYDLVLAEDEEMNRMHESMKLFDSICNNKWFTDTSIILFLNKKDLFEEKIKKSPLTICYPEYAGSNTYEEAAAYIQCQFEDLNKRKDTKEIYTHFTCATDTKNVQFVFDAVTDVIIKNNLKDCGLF

CCCCCCCC(=O)O[C@H](CC(=O)O)C[N+](C)(C)C
inactive: Potency [1] > 46 µM | Potency [2] > 46 µM | Potency [3] | Potency [4] | Potency [5] | Potency [6] | Potency [7]

O=S(=O)(NCCCCCCc1ccccc1)c1cccc2c(Cl)cccc12
active: Potency [8] 15.8 µM | Potency [9] 2.51 µM
inactive: Potency [2] > 46 µM | Potency [10] | Potency [5] | Potency [6] | Potency [7]

CCCCC[C@H](O)/C=C/[C@H]1C=CC(=O)[C@@H]1C/C=C\CCCC(=O)O
inactive: Potency [1] > 20.6 µM | activity change, negative = inhibition [6] 7.12% [at 6.83 µM] | activity change, negative = inhibition [7] -13.8% [at 3.88 µM]

CCCn1c(=O)c2[nH]c(-c3ccccc3)nc2n(CCC)c1=O
active: Potency [8] 0.0794 µM | Potency [11] 0.379 µM
inactive: Potency [1] > 46 µM | Potency [3] | Potency [10] | Potency [5] | Potency [6] | Potency [7]

O=c1nc2ccccc2c2n1C[C@H](CN1CCN(c3ccccc3)CC1)N2
inactive: Potency [1] > 46 µM | Potency [2] > 46 µM | Potency [3] | Potency [11] | Potency [4] | Potency [5] | Potency [6] | Potency [7]

Nc1nc(NCCc2ccc(O)cc2)nc2nc(-c3ccco3)nn12
active: Potency [8] 31.6 µM
inactive: Potency [2] > 46 µM | Potency [11] | Potency [10] | Potency [4] | Potency [5] | Potency [6] | Potency [7]

Fc1cccc(/C=N\N=C/c2cccc(F)c2)c1
inactive: Potency [2] > 46 µM | Potency [3] | Potency [11] | outcome [12] | Potency [10] | Potency [13] | Potency [14] | Potency [16] | outcome [17] | outcome [18] | Potency [4] | Potency [5] | Potency [6] | Potency [7]
active: Potency [8] 0.2 µM | Potency [15] 2.51 µM

Cc1ccc(S(=O)(=O)/C=C\C#N)cc1
inactive: Potency [1] > 46 µM | Potency [2] > 46 µM | Potency [10] | Potency [5] | Potency [6] | Potency [7]
active: Potency [8] 3.98 µM | Potency [19] 0.0158 µM | Potency [20] 5.01 µM

CC[C@@H](C)[C@H]1O[C@]2(CC[C@@H]1C)C[C@@H]1C[C@H](C/C=C(/C)[C@H](O[C@@H]3C[C@H](OC)[C@H](O[C@@H]4C[C@H](OC)[C@@H](O)[C@H](C)O4)[C@H](C)O3)[C@@H](C)/C=C\C=C3CO[C@@H]4[C@H](O)C(C)=C[C@@H](C(=O)O1)[C@]34O)O2 (tested in a mixture with another compound)
inactive: Potency [8] | Potency [1] > 46 µM | Potency [2] > 46 µM | Potency [11] | Potency [5] | Potency [6] | Potency [7]

CCCCC(=O)NCCc1c(Cc2ccccc2)[nH]c2ccccc12
inactive: Potency [2] > 46 µM | Potency [3] | Potency [10] | Potency [5] | Potency [6] | Potency [7]
active: Potency [8] 3.16 µM | Potency [9] 0.794 µM
